Counter-ions that a name gives are not always drawn. ± gives the standard deviation of the averaged measurements.
Tests used:
Molm13 = test: cell viability relative to DMSO control (bortezomib = 0%); higher = less growth inhibition; conditions: 10 nM; 72 h
Outline: (§1)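 FLT3-ITD+ acute myeloid leukemia cells were dispensed onto a library of 679 approved and investigational compounds in 384-well plates, at 1000 cells per well in 50 µL and a single 10 nM dose, for 72 h. The screen was run in duplicate. Cell viability was read by CellTiter-Glo luminescence on an EnVision reader. Values were converted to percentages by per-plate linear regression between DMSO-treated cells (100%) and positive-control-treated cells (0%).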

Mv4-11 = test: as above; conditions: 10 nM; 72 h
Outline: as §1

Structure (SMILES) | cell viability (Molm13) [%] | cell viability (Mv4-11) [%]
CCCCC/C=C\C/C=C\C/C=C\C/C=C\CCCC(=O)NC[C@]1(C)CCC[C@]2(C)c3ccc(C(C)C)cc3CC[C@@H]12 [Arachidonic Acid Leelamide] | 105 ± 17 | 112 ± 1.2
NC(=O)c1ccc2nc(-c3ccc(Oc4ccc(Cl)cc4)cc3)[nH]c2c1 | 100 ± 13 | 114 ± 6.3
Cc1ccc(C(=O)Nc2ccc(CN3CCN(C)CC3)c(C(F)(F)F)c2)cc1C#Cc1cnc2[nH]ncc2c1 | -13.5 ± 5.7 | -14.8 ± 0.36
Cn1cc(-c2ccc3nnc(Sc4ccc5ncccc5c4)n3n2)cn1 | 127 ± 6.4 | 104 ± 4.2
COc1cc(Nc2ncc(F)c(Nc3ccc4c(n3)N(COP(=O)(O)O)C(=O)C(C)(C)O4)n2)cc(OC)c1OC [Fostamatinib (R788)] | 99.7 ± 0.34 | 104 ± 1.8
CC(C)(C#N)c1ccc(N2C(=O)OCc3cnc4ccc(-c5cnc6ccccc6c5)cc4c32)cc1 | 93.6 ± 11 | 102 ± 9.2
O=c1ccc2ccc(O)c(O)c2o1 [Daphnetin] | 100 ± 4.2 | 109 ± 12
Oc1cc(-c2nc(-c3ccccc3)[nH]c2-c2ccncc2)ccc1Cl | 105 ± 34 | 105 ± 3.6
N#C/C(=C\c1ccc(O)c(O)c1)C(=O)NCc1ccccc1 | 96.4 ± 11 | 100.7 ± 0.73
COCCOc1cnc2ccn([C@H](C)c3nnc4c(F)cc(-c5cnn(C)c5)cn34)c(=O)c2c1 | 104 ± 13 | 115 ± 1.6
CN(C)CCOc1ccc(-c2nc(-c3ccncc3)c(-c3ccc4c(c3)CC/C4=N\O)[nH]2)cc1 | 103 ± 23 | 101 ± 4
NC(=O)Nc1cc(-c2ccc(CN3CCOCC3)cc2)sc1C(N)=O | 108 ± 30 | 113 ± 6.3
Cc1cc(N2CCOCC2)ccc1Nc1nc(NC2CCCCC2)c2[nH]cnc2n1 | 119 ± 3.6 | 108 ± 15
Cn1cc(-c2cnn3c(N)c(Br)c([C@@H]4CCCNC4)nc23)cn1 | 92.5 ± 4.6 | 104 ± 4.8
FC(F)(F)c1ccc(/C=C/c2nc(COc3ccc(CCCCn4ccnn4)cc3)co2)cc1 [Mubritinib (TAK 165)] | 107 ± 9 | 104 ± 7.6
Nc1[nH]nc2nnc(-c3c(-c4ccccc4)nn4ccccc34)cc12 | 95.5 ± 1.6 | 109 ± 11
Cc1c(CN2CCN(S(C)(=O)=O)CC2)sc2c(N3CCOCC3)nc(-c3cnc(N)nc3)nc12 | 106 ± 16 | 107 ± 9.6
CCOc1ccn(-c2ccc(F)cc2)c(=O)c1C(=O)Nc1ccc(Oc2ccnc(N)c2Cl)c(F)c1 | 102.7 ± 0.96 | 114 ± 7
CN1CC[C@H](c2c(O)cc(O)c3c(=O)cc(-c4ccccc4Cl)oc23)[C@H](O)C1 [Flavopiridol (Alvocidib) hydrochloride] | 113.8 ± 0.38 | 100 ± 3.2
O=C1Nc2ccc(CN3C(=O)CSC3=O)cc2/C1=C/c1cc(CN2CCOCC2)c[nH]1 | 92.3 ± 7.1 | 110 ± 8.4
CCCCCCCCCCCCc1ccc(S(=O)(=O)Nc2nncs2)cc1 | 108 ± 3 | 100 ± 2
CC#CC(=O)Nc1ccc2ncnc(Nc3cccc(Br)c3)c2c1 | 99.9 ± 3.4 | 98.9 ± 4.2
CN(C)C(=O)c1ccc(S(=O)(=O)c2ccc(NC(=O)[C@@](C)(O)C(F)(F)F)c(Cl)c2)cc1 | 97 ± 12 | 109 ± 7
CC(=O)O[C@H]1C(=O)[C@@]2(C)[C@H]([C@H](OC(=O)c3ccccc3)[C@]3(O)C[C@H](OC(=O)[C@H](O)[C@@H](NC(=O)c4ccccc4)c4ccccc4)C(C)=C1C3(C)C)[C@]1(OC(C)=O)CO[C@@H]1C[C@@H]2O [Paclitaxel] | -2.33 ± 4.8 | -3.89 ± 0.25

Structure (SMILES) | cell viability (Molm13) [%] | cell viability (Mv4-11) [%]
N#C/C(=C\c1ccc(O)c(O)c1)C(=O)Nc1ccccc1 | 106 ± 6.4 | 115 ± 17
C#Cc1cccc(Nc2ncnc3cc(OC)c(OCCCCCCC(=O)NO)cc23)c1 | 105 ± 10 | 120 ± 20
CC(C)n1cnc2c(NCc3ccccc3)nc(NCCCO)nc21 [Bohemine] | 95.3 ± 4.3 | 103 ± 13
O=C(Nc1ccc(-c2ccnc(Nc3ccc(N4CCOCC4)cc3)n2)cc1)C1CCCN1 (centres undefined) | 107 ± 16 | 95.7 ± 4.2
CN1C/C=C/CCOc2cccc(c2)-c2ccnc(n2)Nc2cccc(c2)C1 | 86.77 ± 0.29 | 102 ± 22
C=CC(=O)Nc1cccc(C)c1Nc1ncc2cc(-c3c(Cl)c(OC)cc(OC)c3Cl)ccc2n1 | 112 ± 22 | 112 ± 1.2
CC(=O)CC(c1ccccc1)c1c(O)c2ccccc2oc1=O (centres undefined) [Warfarin] | 109 ± 8.2 | 103 ± 7
Nc1nccc(Oc2ccc3c(C(=O)Nc4cccc(C(F)(F)F)c4)cccc3c2)n1 | 94.7 ± 6.4 | 117 ± 8.5
CN(C)C(=O)c1cc2cnc(Nc3ccc(N4CCNCC4)cn3)nc2n1C1CCCC1 | 113 ± 12 | 113 ± 12
C=CC(=O)Nc1cccc(Nc2nc(Nc3ccc(Oc4ccnc(C(=O)NC)c4)cc3)ncc2F)c1 | 114 ± 24 | 108 ± 9.3
CN1CCN(c2cccc(Nc3nc4c(-c5ccc(S(C)(=O)=O)cc5)cccn4n3)c2)CC1 | 118 ± 14 | 101 ± 7.2
Cn1cnc2c(NCc3ccccc3)nc(NCCO)nc21 [Olomoucine] | 106 ± 16 | 104.2 ± 1
COc1ccc(C2CC(=O)c3c(O)cc(OC4OC(COC5OC(C)C(O)C(O)C5O)C(O)C(O)C4O)cc3O2)cc1OC (centres undefined) [Methyl hesperidin] | 109 ± 12 | 117 ± 20
COc1cc(N2CCOCC2)ccc1Nc1ncc(Cl)c(Nc2ccccc2NS(C)(=O)=O)n1 | 108 ± 10 | 111 ± 24
C#Cc1cccc(Nc2ncnc3cc(OCCOC)c(OCCOC)cc23)c1 [Erlotinib] | 102 ± 6.9 | 102 ± 10
COc1ccc(C(=C2C(=O)Nc3ccccc32)c2ccc(OC)cc2)cc1 | 95.1 ± 2.4 | 103 ± 5
COC(=O)Nc1nc2cc(C(=O)c3cccs3)ccc2[nH]1 [Nocodazole] | 112.8 ± 0.63 | 105.5 ± 0.46
CN(C)C/C=C/C(=O)Nc1ccc(C(=O)Nc2cccc(Nc3ncc(Cl)c(-c4c[nH]c5ccccc45)n3)c2)cc1 | 88 ± 18 | 95.3 ± 1.1
CCS(=O)(=O)N1CC(CC#N)(n2cc(-c3ncnc4[nH]ccc34)cn2)C1 [Baricitinib†(Phosphate)] | 112 ± 13 | 115 ± 5.4
CCOc1cc(N2CCC(O)CC2)ccc1Nc1ncc2c(n1)N(C)c1ccccc1C(=O)N2C | 98.8 ± 5.5 | 98.8 ± 2
O=C(O)CN1C(=O)c2c(I)c(I)c(I)c(I)c2C1=O | 126 ± 38 | 107 ± 3.2
CC[C@H](CO)Nc1nc(NCc2ccccc2)c2ncn(C(C)C)c2n1 [(R)-Roscovitine] | 105 ± 9.1 | 103 ± 15
Cc1cc(CN2CCN(c3c(Br)cnc4nc(-c5ccc(N6CCN(C)CC6)cc5)[nH]c34)CC2)no1 | 85.6 ± 1.8 | 95.3 ± 3.4
C[C@]1(O)C[C@@H](c2nc(-c3ccc4ccc(-c5ccccc5)nc4c3)c3c(N)nccn32)C1 [OSI-906 (Linsitinib)] | 118 ± 12 | 116 ± 12

Structure (SMILES) | cell viability (Molm13) [%] | cell viability (Mv4-11) [%]
COc1cc2ncnc(Nc3ccc(O)cc3)c2cc1OC [Janex 1] | 101 ± 12 | 111 ± 5.3
Cc1nc(Nc2ncc(C(=O)Nc3c(C)cccc3Cl)s2)cc(N2CCN(CCO)CC2)n1 [Dasatinib] | 111 ± 29 | 114 ± 2.2
N#CCNC(=O)c1ccc(-c2ccnc(Nc3ccc(N4CCOCC4)cc3)n2)cc1 [Momelotinib (CYT387)] | 98.5 ± 17 | 110 ± 16
CNc1nc(Nc2cnn([C@H]3CCN(C4COC4)C[C@@H]3F)c2Cl)ncc1C(F)(F)F | 99.6 ± 15 | 106 ± 2.4
CCNc1nc(Nc2cc(F)c(C(=O)N3CCOCC3)cc2OC)ncc1C(F)(F)F | 105.79 ± 0.065 | 102.3 ± 0.71
O=c1sn(-c2cccc3ccccc23)c(=O)n1Cc1ccccc1 [Tideglusib] | 116 ± 9.5 | 95.4 ± 20
COc1ccc(S(=O)(=O)Nc2ccccc2CN(C)C/C=C/c2ccc(Cl)cc2)cc1 [KN-92 (hydrochloride)] | 129 ± 18 | 109 ± 10
Cc1ccc(NC(=O)c2ccc(CN3CCN(C)CC3)cc2)cc1Nc1nccc(-c2cccnc2)n1 [Imatinib Mesylate (STI571)] | 105 ± 13 | 106 ± 7.4
CCOc1cc2ncc(C#N)c(Nc3ccc(OCc4ccccn4)c(Cl)c3)c2cc1NC(=O)/C=C/CN(C)C [Neratinib(HKI-272)] | 106 ± 20 | 100 ± 3.7
CN(C)C[C@@H]1CCn2cc(c3ccccc32)C2=C(C(=O)NC2=O)c2cn(c3ccccc23)CCO1 [Ruboxistaurin hydrochloride] | 90 ± 7.3 | 101 ± 10
CCCCOc1c(C(=O)c2c(F)cc(C)cc2F)c[nH]c2nncc1-2 | 112 ± 1.9 | 107 ± 7
COc1cc(CCc2cc(NC(=O)c3ccc(N4CC(C)NC(C)C4)cc3)n[nH]2)cc(OC)c1 (centres undefined) | 102 ± 17 | 99.5 ± 2
N#CC[C@H](C1CCCC1)n1cc(-c2ncnc3[nH]ccc23)cn1 [Ruxolitinib] | 105 ± 10 | 111.1 ± 0.83
O=C1NC(=O)C(c2c[nH]c3ccccc23)=C1c1c[nH]c2ccccc12 [Bisindolylmaleimide IV] | 105 ± 5.2 | 100 ± 2.6
Cn1ncc(Cl)c1-c1cc(C(=O)N[C@H](CN)Cc2cccc(F)c2)sc1Cl [Afuresertib] | 111 ± 4.8 | 113 ± 2.5
Nc1cccc(-c2nc(N3CCOCC3)c3oc4ncccc4c3n2)c1 [PIK-inhibitors] | 82.5 ± 19 | 103 ± 15
Nc1ncnc2c1ncn2[C@@H]1O[C@H](COP(=O)(O)O)[C@@H](O)[C@H]1O [Adenosine 5'-monophosphate] | 96 ± 7.5 | 113 ± 2.5
C=CC(=O)N1CCC[C@@H](n2nc(-c3ccc(Oc4ccccc4)cc3)c3c(N)ncnc32)C1 | 95.3 ± 9.3 | 93.2 ± 4.6
Cn1cc(/C=C2\C(=O)Nc3cccnc32)c2ccccc21 | 104 ± 17 | 107 ± 3.6
CNC(=O)c1ccc(-c2cnc3ncc(Cc4ccc5ncccc5c4)n3n2)cc1F | 109 ± 3.6 | 108 ± 6.8
NC(=O)c1ncn([C@@H]2O[C@H](CO)[C@@H](O)[C@H]2O)n1 [Ribavirin] | 98.7 ± 13 | 106 ± 5.6
CC(C)(C)n1nc(Cc2cccc3ccccc23)c2c(N)ncnc21 | 106 ± 29 | 106 ± 3
Cc1ccc(-n2nc(C(C)(C)C)cc2NC(=O)Nc2ccc(OCCN3CCOCC3)c3ccccc23)cc1 [Doramapimod] | 95.877 ± 0.081 | 98.1 ± 1.1
CC(C)c1ccc2oc3nc(N)c(C(=O)O)cc3c(=O)c2c1 [Amlexanox] | 96.8 ± 11 | 92.6 ± 2.2

From the supplement of paper PMC8699584
